We go through 6 compounds from ChEMBL document CHEMBL1961873, “Compounds: GSK PKIS; Assays: Nanosyn kinase panel” (2012).

Experiment [1] has as its target Mast/stem cell growth factor receptor Kit (Homo sapiens) (UniProt P10721). Conditions: at 1 µM.
For experiment [2], the system named is Mast/stem cell growth factor receptor Kit (Homo sapiens), P10721 [D816V]. The following applies: at 0.1 µM.
For experiment [3] the test system is unchanged. The following applies: at 1 µM.
For experiment [4], the system named is Mast/stem cell growth factor receptor Kit (Homo sapiens), P10721 [T670I]. The following applies: at 0.1 µM.
The test system is the same in experiment [5]. The following applies: at 1 µM.
The subject of experiment [6] is Mast/stem cell growth factor receptor Kit (Homo sapiens), P10721 [V560G]. The following applies: at 0.1 µM.
Experiment [7] shares this test system. The following applies: at 1 µM.
In experiment [8] the target is Tyrosine-protein kinase Lck (Homo sapiens) (UniProt P06239). Conditions: at 0.1 µM.
Experiment [9] has the same target. Conditions: at 1 µM.
Experiment [10] addresses Leukocyte tyrosine kinase receptor (Homo sapiens) (UniProt P29376). Conditions: at 0.1 µM.
The target is the same in experiment [11]. Conditions: at 1 µM.
Experiment [12] concerns the target Tyrosine-protein kinase Lyn (Homo sapiens) (UniProt P07948). Conditions: at 0.1 µM.
Experiment [13] has the same target. Conditions: at 1 µM.
Experiment [14] has the same target. Conditions: at 0.1 µM. This is another data set of the same source.
For experiment [15] the target is unchanged. Conditions: at 1 µM. This is another data set of the same source.
The target in experiment [16] is T1, Tyrosine-protein kinase Mer (Homo sapiens) (UniProt Q12866).
T1 sequence (whole entry): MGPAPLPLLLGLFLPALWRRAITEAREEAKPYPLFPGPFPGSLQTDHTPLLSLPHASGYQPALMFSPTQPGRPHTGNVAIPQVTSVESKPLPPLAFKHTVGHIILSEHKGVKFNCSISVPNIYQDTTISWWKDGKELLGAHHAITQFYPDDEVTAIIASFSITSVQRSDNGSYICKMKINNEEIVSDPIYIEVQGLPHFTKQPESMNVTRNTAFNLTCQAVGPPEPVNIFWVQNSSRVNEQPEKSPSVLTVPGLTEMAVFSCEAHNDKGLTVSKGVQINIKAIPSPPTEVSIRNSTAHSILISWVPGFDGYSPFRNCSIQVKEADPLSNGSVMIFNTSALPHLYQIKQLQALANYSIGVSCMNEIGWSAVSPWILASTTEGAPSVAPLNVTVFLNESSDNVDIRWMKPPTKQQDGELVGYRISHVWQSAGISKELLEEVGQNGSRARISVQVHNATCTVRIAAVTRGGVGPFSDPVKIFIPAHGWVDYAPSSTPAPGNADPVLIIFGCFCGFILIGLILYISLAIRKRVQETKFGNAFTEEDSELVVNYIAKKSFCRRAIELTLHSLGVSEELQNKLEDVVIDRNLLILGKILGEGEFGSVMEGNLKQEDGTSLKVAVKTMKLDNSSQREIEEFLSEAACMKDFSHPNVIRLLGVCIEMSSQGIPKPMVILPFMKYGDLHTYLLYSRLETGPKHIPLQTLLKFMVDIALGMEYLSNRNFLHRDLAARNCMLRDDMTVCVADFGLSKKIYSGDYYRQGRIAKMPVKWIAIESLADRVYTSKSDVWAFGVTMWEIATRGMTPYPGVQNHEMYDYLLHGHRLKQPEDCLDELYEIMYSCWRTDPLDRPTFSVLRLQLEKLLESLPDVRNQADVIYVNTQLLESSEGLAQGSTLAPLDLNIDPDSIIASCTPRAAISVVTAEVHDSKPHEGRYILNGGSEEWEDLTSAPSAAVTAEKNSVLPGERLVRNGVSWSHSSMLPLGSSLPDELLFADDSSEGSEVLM
The following applies: at 0.1 µM.

Experiment [17] addresses T1, Tyrosine-protein kinase Mer (Homo sapiens). Conditions: at 1 µM.
The target in experiment [18] is Hepatocyte growth factor receptor (Homo sapiens) (UniProt P08581). Conditions: at 0.1 µM.
Experiment [19] has the same target. Conditions: at 1 µM.
Experiment [20] deals with T2, Muscle, skeletal receptor tyrosine-protein kinase (Homo sapiens) (UniProt O15146).
T2 sequence (whole entry): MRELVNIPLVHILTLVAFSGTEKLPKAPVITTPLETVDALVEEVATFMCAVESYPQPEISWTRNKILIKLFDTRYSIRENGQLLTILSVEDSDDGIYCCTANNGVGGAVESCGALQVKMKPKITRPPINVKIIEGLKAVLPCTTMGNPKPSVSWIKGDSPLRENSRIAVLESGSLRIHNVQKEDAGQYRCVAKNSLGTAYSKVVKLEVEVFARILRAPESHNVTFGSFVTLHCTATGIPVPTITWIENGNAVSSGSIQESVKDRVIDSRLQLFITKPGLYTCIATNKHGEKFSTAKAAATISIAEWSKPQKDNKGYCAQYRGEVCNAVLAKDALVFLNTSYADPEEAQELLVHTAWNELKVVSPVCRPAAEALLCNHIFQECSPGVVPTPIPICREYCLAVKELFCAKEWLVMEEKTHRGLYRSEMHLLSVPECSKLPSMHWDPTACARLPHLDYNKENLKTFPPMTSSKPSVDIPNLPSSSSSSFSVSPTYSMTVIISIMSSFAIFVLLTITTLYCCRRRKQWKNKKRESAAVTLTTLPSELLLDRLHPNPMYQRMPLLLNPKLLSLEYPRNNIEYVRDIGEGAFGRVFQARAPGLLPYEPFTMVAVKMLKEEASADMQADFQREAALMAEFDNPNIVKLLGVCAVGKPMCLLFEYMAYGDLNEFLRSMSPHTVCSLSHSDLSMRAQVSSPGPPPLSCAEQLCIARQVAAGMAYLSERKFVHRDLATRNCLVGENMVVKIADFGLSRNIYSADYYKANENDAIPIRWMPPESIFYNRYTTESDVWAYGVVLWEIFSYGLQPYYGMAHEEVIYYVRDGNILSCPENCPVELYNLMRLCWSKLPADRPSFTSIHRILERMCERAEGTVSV
The following applies: at 0.1 µM.

Chain of Mast/stem cell growth factor receptor Kit (Homo sapiens), P10721 [V560G] (P10721 whole entry V560G): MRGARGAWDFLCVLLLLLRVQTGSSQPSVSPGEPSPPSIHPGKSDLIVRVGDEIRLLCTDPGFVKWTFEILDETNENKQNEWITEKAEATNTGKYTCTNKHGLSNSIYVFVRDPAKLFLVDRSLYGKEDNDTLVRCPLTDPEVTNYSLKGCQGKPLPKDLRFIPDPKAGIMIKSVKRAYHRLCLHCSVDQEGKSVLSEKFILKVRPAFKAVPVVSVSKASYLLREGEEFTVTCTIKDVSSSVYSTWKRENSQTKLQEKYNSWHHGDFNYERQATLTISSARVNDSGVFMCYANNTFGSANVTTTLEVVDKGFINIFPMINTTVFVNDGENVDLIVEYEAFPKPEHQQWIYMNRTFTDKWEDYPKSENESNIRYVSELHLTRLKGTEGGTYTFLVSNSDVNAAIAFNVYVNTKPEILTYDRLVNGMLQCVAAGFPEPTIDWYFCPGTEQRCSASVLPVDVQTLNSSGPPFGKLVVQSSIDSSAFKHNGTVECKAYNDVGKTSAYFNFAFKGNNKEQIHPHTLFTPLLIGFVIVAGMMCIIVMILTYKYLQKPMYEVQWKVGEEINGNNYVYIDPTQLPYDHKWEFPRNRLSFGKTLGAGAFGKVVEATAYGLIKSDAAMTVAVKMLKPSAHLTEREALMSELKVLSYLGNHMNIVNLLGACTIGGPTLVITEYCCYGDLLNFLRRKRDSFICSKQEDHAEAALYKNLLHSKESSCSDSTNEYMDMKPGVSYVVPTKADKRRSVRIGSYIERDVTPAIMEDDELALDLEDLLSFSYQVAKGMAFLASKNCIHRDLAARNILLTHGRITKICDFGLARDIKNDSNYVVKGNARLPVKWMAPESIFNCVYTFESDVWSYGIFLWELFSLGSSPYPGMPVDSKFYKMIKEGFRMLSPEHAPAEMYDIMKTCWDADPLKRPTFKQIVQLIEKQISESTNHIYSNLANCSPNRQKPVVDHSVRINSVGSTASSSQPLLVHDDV
Chain of Mast/stem cell growth factor receptor Kit (Homo sapiens), P10721 [D816V] (P10721 whole entry D816V): as the sequence (P10721 whole entry V560G) above, with G560V, D816V counted along it
Chain of Tyrosine-protein kinase Lck (Homo sapiens) (P06239 2-509 limits assumed): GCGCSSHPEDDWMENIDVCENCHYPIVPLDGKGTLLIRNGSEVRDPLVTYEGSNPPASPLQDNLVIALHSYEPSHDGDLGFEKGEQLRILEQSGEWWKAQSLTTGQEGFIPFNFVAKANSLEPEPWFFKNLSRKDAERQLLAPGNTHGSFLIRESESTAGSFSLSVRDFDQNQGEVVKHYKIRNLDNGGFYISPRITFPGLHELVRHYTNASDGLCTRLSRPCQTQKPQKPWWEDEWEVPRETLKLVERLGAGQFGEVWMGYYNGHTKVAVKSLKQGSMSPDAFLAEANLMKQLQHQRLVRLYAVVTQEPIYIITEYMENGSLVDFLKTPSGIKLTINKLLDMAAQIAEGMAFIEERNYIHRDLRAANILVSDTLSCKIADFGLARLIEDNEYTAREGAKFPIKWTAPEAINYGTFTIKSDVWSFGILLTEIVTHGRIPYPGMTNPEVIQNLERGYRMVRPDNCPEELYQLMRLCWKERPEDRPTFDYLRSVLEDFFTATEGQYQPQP
Chain of Mast/stem cell growth factor receptor Kit (Homo sapiens), P10721 [T670I] (P10721 whole entry T670I): as the sequence (P10721 whole entry V560G) above, with G560V, T670I counted along it
Chain of Leukocyte tyrosine kinase receptor (Homo sapiens) (P29376 whole entry): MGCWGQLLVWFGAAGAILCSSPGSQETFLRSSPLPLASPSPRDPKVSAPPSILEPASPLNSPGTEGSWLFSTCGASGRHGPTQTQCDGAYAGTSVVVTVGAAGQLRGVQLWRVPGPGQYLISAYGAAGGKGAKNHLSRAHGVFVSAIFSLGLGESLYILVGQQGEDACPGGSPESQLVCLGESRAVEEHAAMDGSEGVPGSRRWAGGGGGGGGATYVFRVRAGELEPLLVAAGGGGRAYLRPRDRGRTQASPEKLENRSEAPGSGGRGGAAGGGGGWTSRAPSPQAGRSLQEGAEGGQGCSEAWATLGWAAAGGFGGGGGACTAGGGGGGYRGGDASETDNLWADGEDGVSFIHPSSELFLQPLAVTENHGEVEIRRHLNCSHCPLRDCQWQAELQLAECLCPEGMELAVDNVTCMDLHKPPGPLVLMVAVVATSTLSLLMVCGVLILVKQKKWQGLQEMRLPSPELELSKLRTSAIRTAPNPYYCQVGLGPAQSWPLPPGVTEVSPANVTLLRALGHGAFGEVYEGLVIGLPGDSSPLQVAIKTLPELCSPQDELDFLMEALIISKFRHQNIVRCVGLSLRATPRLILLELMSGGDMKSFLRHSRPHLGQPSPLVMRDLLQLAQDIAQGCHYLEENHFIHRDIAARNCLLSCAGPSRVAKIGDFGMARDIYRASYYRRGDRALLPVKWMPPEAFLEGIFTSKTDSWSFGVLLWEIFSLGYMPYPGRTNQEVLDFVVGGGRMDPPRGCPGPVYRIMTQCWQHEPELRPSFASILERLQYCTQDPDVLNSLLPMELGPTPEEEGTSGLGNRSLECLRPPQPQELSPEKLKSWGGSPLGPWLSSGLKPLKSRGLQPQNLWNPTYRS
Chain of Hepatocyte growth factor receptor (Homo sapiens) (P08581 whole entry): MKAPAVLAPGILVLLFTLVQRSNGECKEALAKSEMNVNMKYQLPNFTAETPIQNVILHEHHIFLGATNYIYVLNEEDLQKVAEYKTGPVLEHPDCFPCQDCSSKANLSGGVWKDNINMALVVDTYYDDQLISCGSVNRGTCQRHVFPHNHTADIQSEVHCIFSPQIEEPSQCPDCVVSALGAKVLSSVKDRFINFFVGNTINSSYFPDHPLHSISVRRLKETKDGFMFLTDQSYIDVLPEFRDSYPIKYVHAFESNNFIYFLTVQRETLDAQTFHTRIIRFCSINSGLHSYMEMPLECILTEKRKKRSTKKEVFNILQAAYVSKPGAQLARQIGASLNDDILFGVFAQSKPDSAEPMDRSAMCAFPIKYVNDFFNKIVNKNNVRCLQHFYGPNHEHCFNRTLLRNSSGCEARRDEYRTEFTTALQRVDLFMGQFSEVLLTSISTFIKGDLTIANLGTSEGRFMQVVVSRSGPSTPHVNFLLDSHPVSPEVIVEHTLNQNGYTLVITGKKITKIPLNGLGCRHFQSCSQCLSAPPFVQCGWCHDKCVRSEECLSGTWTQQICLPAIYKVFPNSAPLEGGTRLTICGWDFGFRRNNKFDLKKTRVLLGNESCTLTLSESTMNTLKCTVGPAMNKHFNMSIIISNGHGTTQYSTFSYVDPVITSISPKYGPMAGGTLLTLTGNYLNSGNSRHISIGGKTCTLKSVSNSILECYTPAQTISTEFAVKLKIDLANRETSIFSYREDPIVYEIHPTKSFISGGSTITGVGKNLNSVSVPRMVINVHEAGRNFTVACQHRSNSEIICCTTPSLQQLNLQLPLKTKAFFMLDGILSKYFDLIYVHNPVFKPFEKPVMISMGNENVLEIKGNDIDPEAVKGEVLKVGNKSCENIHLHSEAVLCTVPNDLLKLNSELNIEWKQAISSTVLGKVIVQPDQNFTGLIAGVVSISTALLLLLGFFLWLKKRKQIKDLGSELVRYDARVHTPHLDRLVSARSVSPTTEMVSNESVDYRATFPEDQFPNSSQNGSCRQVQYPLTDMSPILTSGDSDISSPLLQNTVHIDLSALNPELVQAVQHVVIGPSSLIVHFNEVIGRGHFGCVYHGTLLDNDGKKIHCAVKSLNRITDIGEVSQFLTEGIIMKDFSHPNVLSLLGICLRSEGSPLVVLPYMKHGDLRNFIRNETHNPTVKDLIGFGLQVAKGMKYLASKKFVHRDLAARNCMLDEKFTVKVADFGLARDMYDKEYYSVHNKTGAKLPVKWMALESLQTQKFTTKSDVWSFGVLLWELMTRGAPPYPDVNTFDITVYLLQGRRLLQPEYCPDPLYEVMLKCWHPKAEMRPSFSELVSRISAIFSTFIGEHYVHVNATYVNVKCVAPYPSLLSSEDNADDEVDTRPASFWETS
Chain of Mast/stem cell growth factor receptor Kit (Homo sapiens) (P10721 whole entry): as the sequence (P10721 whole entry V560G) above, with G560V counted along it
Chain of Tyrosine-protein kinase Lyn (Homo sapiens) (P07948 2-512 limits assumed): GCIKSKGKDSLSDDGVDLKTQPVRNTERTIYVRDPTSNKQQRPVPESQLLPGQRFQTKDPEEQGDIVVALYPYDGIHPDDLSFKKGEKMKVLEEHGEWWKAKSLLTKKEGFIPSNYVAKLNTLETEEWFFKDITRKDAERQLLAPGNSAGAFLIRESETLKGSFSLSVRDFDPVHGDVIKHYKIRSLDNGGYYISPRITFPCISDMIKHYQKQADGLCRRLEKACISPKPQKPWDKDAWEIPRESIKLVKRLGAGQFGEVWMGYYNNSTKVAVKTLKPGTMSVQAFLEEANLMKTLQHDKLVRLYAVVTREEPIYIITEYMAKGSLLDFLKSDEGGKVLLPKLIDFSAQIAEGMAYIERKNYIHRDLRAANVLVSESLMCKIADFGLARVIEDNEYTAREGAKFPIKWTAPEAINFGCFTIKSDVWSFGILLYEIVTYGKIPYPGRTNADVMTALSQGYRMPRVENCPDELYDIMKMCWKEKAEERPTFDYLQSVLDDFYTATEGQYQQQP

As to `Cc1ccc(O)cc1Nc1ccnc2cc(-c3ccccn3)ccc12`, the inhibition in experiment [1] turned out to be 43.1%; in experiment [2], 23.5%; in experiment [3], 73.7%; in [4], 4.94%; in experiment [5] it was 3.09%; in experiment [6], 3.25%. The inhibition worked out at 41.2% in experiment [7]; 33.6% in experiment [8]; 76.6% in experiment [9]; 10.9% in experiment [10]; 49.7% in [11]; 72.8% in [12]. Moreover, the inhibition in experiment [13] stood at 94.3%; in [14] it was 65.2%; in [15], 91.9%; in [16], 1.35%; in experiment [17], 4.24%; in [18], 11.7%. Besides, the inhibition in experiment [19] was found to be 5.41%; in [20], 3.21%.

With `CC(C)(CO)CNC(=O)c1ccc2c(c1)/C(=N/Nc1ccc(S(N)(=O)=O)cc1)C(=O)N2`, the inhibition was 6.13% in [1]; -0.32% in experiment [2]; 9.15% in experiment [3]; -1.23% in [4]; -1.94% in [5]; -0.35% in [6]. Also, the inhibition in experiment [7] is 1.1%; in experiment [8], 0.12%; in experiment [9], 3.08%; in [10] it was -1.7%; in experiment [11], -1.87%; in experiment [12], -1.12%. The inhibition in experiment [13] was 9.87%; in experiment [14] it was -1.58%; in [15] it was 8.71%; in experiment [16], -2.26%; in experiment [17], 1.33%; in experiment [18], 9.65%. Also, the figures for the inhibition in experiment [19] and in [20] were 9.33% and 3.03%, respectively.

Take `CCc1nn2ncccc2c1-c1ccnc(NC2CC2)n1`: the inhibition in [1] came out at 7.72%; in [2] it was 0.04%; in [3], 1.83%; in experiment [4], 1.32%; in experiment [5], 2.12%; in [6], 0.78%. Also, the inhibition in experiment [7] stood at 3.12%; in [8], 2.82%; in [9], 6.75%; in experiment [10], 3.02%; in experiment [11], 3.47%; in experiment [12], 2.13%. For the same compound, the inhibition in experiment [13] came to 2.84%; in experiment [14], 2.22%; in experiment [15] it was 3.39%; in experiment [16] it was 3.92%; in experiment [17], 4.58%; in [18], 6.93%. The values for the inhibition in experiment [19] and in experiment [20] were 4.86% and 1.52%, respectively.

Regarding `Fc1ccc(-c2nn3ncccc3c2-c2ccnc(Nc3ccc4c(c3)OCCO4)n2)cc1`, the inhibition in [1] came out at 91.9%; in [2], 3.55%; in experiment [3] it was 4.13%; in experiment [4], 5.56%; in experiment [5] it was 27.3%; in experiment [6], 16.3%. Further, the inhibition in [7] turned out to be 64.5%; in [8] it was 44.7%; in experiment [9] it was 85.1%; in experiment [10], 3.99%; in experiment [11], 5.5%; in [12], 32.5%. Moreover, the inhibition in experiment [13] is 78.8%; in experiment [14] it was 26%; in experiment [15], 72.7%; in experiment [16] it was 5.86%; in experiment [17] it was 31.5%; in [18], 4.89%. The inhibition was found to be 10.7% in experiment [19] and 3.02% in experiment [20].

On to `COC(=O)c1sc(-n2cnc3cc(OC)c(OC)cc32)cc1OCc1ccccc1C(F)(F)F`, for which the inhibition in experiment [1] is 11.8%; in experiment [2], 2.28%; in experiment [3], 2.88%; in experiment [4], 4.55%; in experiment [5], 7.23%; in [6], -0.04%. The inhibition in experiment [7] was found to be 2.01%; in experiment [8], 4.87%; in [9], 32.2%; in experiment [10] it was 5.2%; in experiment [11], 6.79%; in [12] it was 9.46%. Also, the inhibition in experiment [13] was 19.6%; in experiment [14], 6.71%; in experiment [15], 14.7%; in experiment [16], 1.24%; in [17] it was 2.08%; in [18], -0.86%. In addition, the figures for the inhibition in experiment [19] and in experiment [20] were 6.35% and 15.4%, respectively.

On to `COC(=O)Nc1nc2ccc(Oc3ccc(NC(=O)Nc4cccc(Cl)c4)cc3)cc2[nH]1`, for which the inhibition in experiment [1] was 90.8%; in experiment [2] it was -0.72%; in experiment [3], -1.6%; in [4], 22.5%; in experiment [5], 57.1%; in experiment [6] it was 69.5%. The inhibition came out at 91.2% in experiment [7]; 2.47% in experiment [8]; 9.47% in experiment [9]; 2.31% in experiment [10]; 1.17% in experiment [11]; 5.13% in [12]. Also, the inhibition in experiment [13] worked out at 13.5%; in experiment [14], 4.25%; in [15], 11.1%; in [16], 2.64%; in experiment [17] it was 2.51%; in experiment [18], 9.7%. Besides, the inhibition was determined as 12.3% in experiment [19] and 10.2% in experiment [20].
